Results reported in PubChem BioAssay (NCI).
About 79,000 compounds went through this panel and 15% of them were active in at least one assay; those are over-represented in the sample as a whole. Activity calls are given as the source filed them. Rule as the data show it: active = growth inhibition above about 70%; inactive = the rest.

Legend:
[1] = NCI Yeast Anticancer Drug Screen. Data for the rad52 strain (AID 147);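 also: 0% = growth of vehicle-treated control cultures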; conditions: S. cerevisiae rad52 mutant growth inhibition, stronger effect = higher value
Summary of the method: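 Measured: yeast growth inhibition. System: strain with a defined DNA damage repair alteration. Reference: vehicle-treated control cultures.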

[2] = NCI Yeast Anticancer Drug Screen. Data for the wt1 strain (AID 149);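 also: 0% = growth of vehicle-treated wt1 cultures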; conditions: S. cerevisiae wt1 strain (SPY 50644) growth inhibition, stronger effect = higher value
Summary of the method: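 Yeast wt1 strain exposed to compounds; growth inhibition measured relative to vehicle-treated controls.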

[3] = NCI Yeast Anticancer Drug Screen. Data for the rad50EPP+ strain (AID 151);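 also: 0% = growth of vehicle-treated control cultures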; conditions: S. cerevisiae rad50 mutant strain, stronger effect = higher value
Summary of the method: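 One strain with a rad50 alteration (rad50EPP+) was compound-treated, its growth then compared to that of vehicle controls.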

[4] = NCI Yeast Anticancer Drug Screen. Data for the mgt1 strain (AID 153); conditions: S. cerevisiae mgt1 mutant growth inhibition, stronger effect = higher value
Summary of the method: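 After exposure of the mgt1 yeast mutant to compound, growth was measured and reported as inhibition compared with vehicle controls.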

[5] = NCI Yeast Anticancer Drug Screen. Data for the rad50 strain (AID 155);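 also: 0% = growth of vehicle-only cultures of the same strain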; conditions: S. cerevisiae rad50 strain growth inhibition, stronger effect = higher value
Summary of the method: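 Yeast carrying a defined DNA repair defect were exposed to test compounds, and growth was compared with vehicle-treated controls to give percent inhibition.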

[6] = NCI Yeast Anticancer Drug Screen. Data for the mec2-1 strain (AID 157); conditions: S. cerevisiae mec2-1 strain, stronger effect = higher value
Summary of the method: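 Test agents were screened against the mec2-1 yeast strain, with defined DNA repair or cell cycle alteration. Growth was scored as inhibition against vehicle-only controls.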

[7] = NCI Yeast Anticancer Drug Screen. Data for the rad14 strain (AID 159);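 also: 0% = growth of vehicle-treated control cultures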; conditions: S. cerevisiae rad14 strain growth inhibition, stronger effect = higher value
Summary of the method: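 Yeast cells carrying a defined DNA-repair defect were exposed to compounds, and growth inhibition was calculated relative to vehicle-treated control cultures.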

[8] = NCI Yeast Anticancer Drug Screen. Data for the sgs1 mgt1 strain (AID 161);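 also: 0% = growth of cultures given vehicle only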; conditions: S. cerevisiae sgs1 mgt1 strain, stronger effect = higher value
Summary of the method: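 Read-out: growth inhibition vs vehicle controls. Cells: mutant yeast strain deficient in DNA damage repair.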

[9] = NCI Yeast Anticancer Drug Screen. Data for the CLN2oe strain (AID 163);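 also: 0% = growth of vehicle-only control cultures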; conditions: S. cerevisiae CLN2oe strain, stronger effect = higher value
Summary of the method: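 Here, growth inhibition in a cell-cycle-altered yeast strain after compound exposure was quantified against vehicle control growth.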

[10] = NCI Yeast Anticancer Drug Screen. Data for the cln2 rad14 strain (AID 165);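 also: 0% = growth equal to vehicle treated cultures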; conditions: S. cerevisiae cln2 rad14 strain, stronger effect = higher value
Summary of the method: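 Growth of compound-exposed yeast (cln2 rad14 genotype) measured and expressed as inhibition relative to vehicle.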

[11] = NCI Yeast Anticancer Drug Screen. Data for the bub3 strain (AID 167); conditions: S. cerevisiae bub3 mutant strain, stronger effect = higher value
Summary of the method: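 Compounds were applied to a genetically altered yeast strain carrying a cell-cycle control defect. Growth inhibition was scored against vehicle-treated controls.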

[12] = NCI Yeast Anticancer Drug Screen. Data for the wt2 strain (AID 169);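 also: 0% = growth of vehicle-treated yeast cultures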; conditions: S. cerevisiae wt2 strain growth inhibition, stronger effect = higher value
Summary of the method: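 Genetically defined yeast strains from a DNA-repair/cell-cycle panel were used. Compound-exposed yeast growth was measured, and the inhibition was calculated relative to vehicle treatment.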

[13] = NCI Yeast Anticancer Drug Screen. Data for the mlh1 strain (AID 171);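 also: 0% = growth of vehicle-treated control cultures of the same strain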; conditions: S. cerevisiae mlh1 strain growth inhibition, stronger effect = higher value
Summary of the method: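 Here the genetically defined yeast mutant is grown with each compound, and the extent to which its growth falls below that of vehicle-exposed cells is reported.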

[14] = NCI Yeast Anticancer Drug Screen. Data for the mlh1 rad18 strain (AID 175); conditions: S. cerevisiae mlh1 rad18 strain growth inhibition, stronger effect = higher value
Summary of the method: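 In this whole-cell yeast screen, a strain with altered DNA damage repair is challenged with compound, and its growth is measured against matched vehicle-treated controls.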

[15] = NCI Yeast Anticancer Drug Screen. Data for the rad18 strain (AID 177); conditions: S. cerevisiae rad18 mutant growth inhibition, stronger effect = higher value
Summary of the method: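 Screen uses a yeast strain with a defined lesion in DNA damage repair; compound effect is read as loss of growth compared to untreated vehicle cultures.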

[16] = at 5.0 µM (retest, dose inferred, filed as 0.5)
[17] = at 50.0 µM (retest, dose inferred, filed as 5.0)

Measured: growth inhibition

O=C(O)c1c2ccc(Cl)cc2nc2[nH]c(=O)[nH]c(=O)c12
inactive: [1]; at 1.2 µM -38% | [1]; at 3.7 µM -34% | [1]; at 11.0 µM -25% | [1]; at 33.0 µM -30% | [1]; at 100.0 µM -13% | [2]; at 1.2 µM -37% | [2]; at 3.7 µM -35% | [2]; at 11.0 µM -44% | [2]; at 33.0 µM -38% | [2]; at 100.0 µM -18% | [3]; at 1.2 µM -13% | [3]; at 3.7 µM -46% | [3]; at 11.0 µM -10% | [3]; at 33.0 µM 28% | [3]; at 100.0 µM 50% | [4]; at 1.2 µM -37% | [4]; at 3.7 µM -31% | [4]; at 11.0 µM -35% | [4]; at 33.0 µM -5% | [4]; at 100.0 µM 17% | [5]; at 1.2 µM -56% | [5]; at 3.7 µM -28% | [5]; [16] 47% | [5]; at 11.0 µM -32% | [5]; at 33.0 µM -23% | [5]; [17] 45% | [5]; at 50.0 µM 29.4% | [5]; at 100.0 µM 36% | [6]; at 1.2 µM -63% | [6]; at 3.7 µM -50% | [6]; [16] 47% | [6]; at 11.0 µM -37% | [6]; at 33.0 µM -43% | [6]; [17] 52% | [6]; at 50.0 µM 36.9% | [6]; at 100.0 µM -30% | [7]; at 1.2 µM -14% | [7]; at 3.7 µM -16% | [7]; at 11.0 µM -21% | [7]; at 33.0 µM -22% | [7]; at 100.0 µM 3% | [8]; [16] 13% | [8]; [17] 26% | [8]; at 50.0 µM 27.6% | [9]; at 1.2 µM -45% | [9]; at 3.7 µM -33% | [9]; at 11.0 µM -24% | [9]; at 33.0 µM -13% | [9]; at 100.0 µM -1% | [10]; [16] 64% | [10]; [17] 12% | [10]; at 50.0 µM 9.2% | [11]; at 1.2 µM -57% | [11]; at 3.7 µM -40% | [11]; [16] 36% | [11]; at 11.0 µM -29% | [11]; at 33.0 µM -5% | [11]; at 100.0 µM 50% | [12]; at 1.2 µM -30% | [12]; at 3.7 µM -33% | [12]; at 11.0 µM -25% | [12]; at 33.0 µM -23% | [12]; at 100.0 µM 4% | [13]; at 1.2 µM -29% | [13]; at 3.7 µM -24% | [13]; at 11.0 µM -29% | [13]; at 33.0 µM -11% | [13]; at 100.0 µM 30% | [14]; [16] 45% | [14]; [17] 54% | [14]; at 50.0 µM 31.7% | [15]; at 1.2 µM -21% | [15]; at 3.7 µM -17% | [15]; at 11.0 µM -9% | [15]; at 33.0 µM -1% | [15]; at 100.0 µM 7%
active: [11]; [17] 82% | [11]; at 50.0 µM 79.5%

O=C1c2cccc3cccc(c23)C(=O)N1O
active: [1]; at 100.0 µM 84% | [2]; at 100.0 µM 86% | [3]; at 100.0 µM 89% | [4]; at 33.0 µM 81% | [4]; at 100.0 µM 95% | [5]; [17] 99% | [5]; at 50.0 µM 84.4% | [5]; at 100.0 µM 89% | [6]; [17] 98% | [6]; at 50.0 µM 87.3% | [6]; at 100.0 µM 94% | [7]; at 33.0 µM 92% | [7]; at 100.0 µM 97% | [8]; [16] 90% | [8]; [17] 98% | [8]; at 50.0 µM 90.3% | [9]; at 33.0 µM 92% | [9]; at 100.0 µM 99% | [10]; [16] 71% | [10]; [17] 98% | [11]; [16] 93% | [11]; at 11.0 µM 83% | [11]; at 33.0 µM 97% | [11]; [17] 98% | [11]; at 50.0 µM 83.3% | [11]; at 100.0 µM 98% | [12]; at 11.0 µM 92% | [12]; at 33.0 µM 98% | [12]; at 100.0 µM 99% | [13]; at 100.0 µM 90% | [14]; [17] 99% | [14]; at 50.0 µM 86.4% | [15]; at 100.0 µM 81%
inactive: [1]; at 1.2 µM -3% | [1]; at 3.7 µM 3% | [1]; at 11.0 µM 1% | [1]; at 33.0 µM 24% | [2]; at 1.2 µM 3% | [2]; at 3.7 µM -1% | [2]; at 11.0 µM 7% | [2]; at 33.0 µM 24% | [3]; at 1.2 µM -3% | [3]; at 3.7 µM -2% | [3]; at 11.0 µM -1% | [3]; at 33.0 µM 28% | [4]; at 1.2 µM -8% | [4]; at 3.7 µM 4% | [4]; at 11.0 µM 23% | [5]; at 1.2 µM 9% | [5]; at 3.7 µM 13% | [5]; [16] 13% | [5]; at 11.0 µM 13% | [5]; at 33.0 µM 54% | [6]; at 1.2 µM 5% | [6]; at 3.7 µM -5% | [6]; [16] 33% | [6]; at 11.0 µM 4% | [6]; at 33.0 µM 36% | [7]; at 1.2 µM 16% | [7]; at 3.7 µM 13% | [7]; at 11.0 µM 46% | [9]; at 1.2 µM 6% | [9]; at 3.7 µM 8% | [9]; at 11.0 µM 29% | [10]; at 50.0 µM 47.1% | [11]; at 1.2 µM 4% | [11]; at 3.7 µM 18% | [12]; at 1.2 µM 3% | [12]; at 3.7 µM 17% | [13]; at 1.2 µM -11% | [13]; at 3.7 µM -10% | [13]; at 11.0 µM 0% | [13]; at 33.0 µM 57% | [14]; [16] 23% | [15]; at 1.2 µM 6% | [15]; at 3.7 µM 3% | [15]; at 11.0 µM 13% | [15]; at 33.0 µM 41%

Cc1ccc(S(=O)(=O)NC(=O)C2C(=O)CC3(CCCCC3)CC2=O)cc1
active: [2]; at 100.0 µM 83% | [4]; at 33.0 µM 80% | [4]; at 100.0 µM 85%
inactive: [1]; at 1.2 µM -22% | [1]; at 3.7 µM -37% | [1]; at 11.0 µM -34% | [1]; at 33.0 µM 7% | [1]; at 100.0 µM 36% | [2]; at 1.2 µM -22% | [2]; at 3.7 µM -16% | [2]; at 11.0 µM -20% | [2]; at 33.0 µM 67% | [3]; at 1.2 µM -3% | [3]; at 3.7 µM -21% | [3]; at 11.0 µM -18% | [3]; at 33.0 µM -12% | [3]; at 100.0 µM -21% | [4]; at 1.2 µM -24% | [4]; at 3.7 µM -16% | [4]; at 11.0 µM -13% | [5]; at 1.2 µM -12% | [5]; at 3.7 µM -6% | [5]; [16] 10% | [5]; at 11.0 µM -23% | [5]; at 33.0 µM 5% | [5]; [17] 25% | [5]; at 50.0 µM -9.4% | [5]; at 100.0 µM 35% | [6]; at 1.2 µM -25% | [6]; at 3.7 µM -30%
